For 15 molecules, outcome and AC50 results are on record in PubChem BioAssay (EPA / NIEHS).

Structures are written as SMILES. Active and inactive are the calls of the source. Rule for the calls: active = hit-call score of the fitted dose curve at least 0.9, where 1 is the maximum; inactive = score below 0.9.

Read-out in assay [1]: CFLAR gene, CFLAR (gene 8837)
The assay can be described thus: LTEA_HepaRG_CFLAR: Life Technologies and Expression Analysis (LTEA) Assay for CFLAR gene using HepaRG (AID 2283455). The following applies: mRNA level, 48 h; actives raise or lower the signal. In short, it runs like this:
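qRT-PCR read-out (Fluidigm/TaqMan) of CFLAR mRNA, normalized to three housekeeping genes, in differentiated human HepaRG cells after 48 h chemical exposure; 8-point half-log series from 100 uM in 0.5% DMSO; bidirectional curve fitting versus DMSO.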

Read-out in assay [2]: Forkhead box O1 (FOXO1), FOXO1 (gene 2308)
As to the kind of experiment: LTEA_HepaRG_FOXO1: Life Technologies and Expression Analysis (LTEA) Assay for Forkhead box O1 (FOXO1) using HepaRG (AID 2283456). The following applies: mRNA level, 48 h; actives raise or lower the signal. In short, it runs like this: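 HepaRG, 48 h exposure, 8-pt half-log series from 100 uM in 0.5% DMSO, duplicates; Fluidigm qRT-PCR mRNA, housekeeping-normalised; bidirectional fit vs DMSO baseline.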

Read-out in assay [3]: growth arrest and DNA damage 45 (GADD45A), GADD45A (gene 1647)
As to the kind of experiment: LTEA_HepaRG_GADD45A: Life Technologies and Expression Analysis (LTEA) Assay for growth arrest and DNA damage 45 (GADD45A) using HepaRG (AID 2283458). The note with it: mRNA level, 48 h; actives raise or lower the signal. In short, it runs like this:
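Transcript induction or loss, quantified by TaqMan qRT-PCR against three housekeeping genes, is the read-out. HepaRG cells received chemicals for 48 h across eight half-log concentrations from 100 uM in 0.5% DMSO; gain and loss fitted relative to DMSO.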

Read-out in assay [4]: ABC Transporter (ABCB1), ABCB1 (gene 5243)
As to the kind of experiment: LTEA_HepaRG_ABCB1: Life Technologies and Expression Analysis (LTEA) Assay for ABC Transporter (ABCB1) using HepaRG (AID 2283460). The following applies: mRNA level, 48 h; actives raise or lower the signal. In short, it runs like this: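 HepaRG, 48 h exposure, 8-pt half-log series from 100 uM, 0.5% DMSO vehicle, duplicates. Readout: ABCB1 transcript by Fluidigm TaqMan qRT-PCR, housekeeping-normalized; bidirectional curve fit vs DMSO baseline.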

Read-out in assay [5]: growth arrest and DNA damage 45 (GADD45B), GADD45B (gene 4616)
As to the kind of experiment: LTEA_HepaRG_GADD45B: Life Technologies and Expression Analysis (LTEA) Assay for growth arrest and DNA damage 45 (GADD45B) using HepaRG (AID 2283461). The note with it: mRNA level, 48 h; actives raise or lower the signal. In short, it runs like this: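 Differentiated HepaRG cells, plated 48 h then switched to serum-free induction medium, were exposed 48 h in duplicate to eight half-log concentrations from 100 uM in 0.5% DMSO; mRNA quantified by qRT-PCR, normalized to ACTB/GAPDH/POLR2A, bidirectional fit versus DMSO.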

Read-out in assay [6]: ABC Transporter (ABCC3), ABCC3 (gene 8714)
The assay can be described thus: LTEA_HepaRG_ABCC3: Life Technologies and Expression Analysis (LTEA) Assay for ABC Transporter (ABCC3) using HepaRG (AID 2283462). The following applies: mRNA level, 48 h; actives raise or lower the signal. In short, it runs like this: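 HepaRG cells in serum-free induction medium were exposed for 48 h in duplicate to 8-point half-log concentrations topping at 100 uM in 0.5% DMSO. ABCC3 mRNA was measured by qRT-PCR normalized to ACTB, GAPDH and POLR2A, with bidirectional fitting versus DMSO.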

Read-out in assay [7]: ABC Transporter (ABCB11), ABCB11 (gene 8647)
As to the kind of experiment: LTEA_HepaRG_ABCB11: Life Technologies and Expression Analysis (LTEA) Assay for ABC Transporter (ABCB11) using HepaRG (AID 2283463). The following applies: mRNA level, 48 h; actives raise or lower the signal. The procedure, abridged: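 HepaRG, 48 h exposure, 8-pt half-log CRC top 100 uM, 0.5% DMSO vehicle, duplicates. Readout: TaqMan qRT-PCR of ABCB11 mRNA, housekeeping-normalized (ACTB/GAPDH/POLR2A). Bidirectional fit vs DMSO baseline.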

Read-out in assay [8]: ABC Transporter (ABCC2), ABCC2 (gene 1244)
As to the kind of experiment: LTEA_HepaRG_ABCC2: Life Technologies and Expression Analysis (LTEA) Assay for ABC Transporter (ABCC2) using HepaRG (AID 2283464). The following applies: mRNA level, 48 h; actives raise or lower the signal. The procedure, abridged:
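HepaRG cells were plated 48 h, switched to serum-free induction medium, then exposed in duplicate for 48 h to 8 concentrations (top 100 uM, half-log steps, 0.5% DMSO). ABCC2 mRNA was measured by qRT-PCR normalized to ACTB/GAPDH/POLR2A; bidirectional fitting versus DMSO.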

Read-out in assay [9]: Forkhead box O3 (FOXO3), FOXO3 (gene 2309)
As to the kind of experiment: LTEA_HepaRG_FOXO3: Life Technologies and Expression Analysis (LTEA) Assay for Forkhead box O3 (FOXO3) using HepaRG (AID 2283459). The note with it: mRNA level, 48 h; actives raise or lower the signal. In short, it runs like this: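 qRT-PCR readout of FOXO3 transcript, normalized to three housekeeping genes (ACTB, GAPDH, POLR2A); gain or loss fitted against 0.5% DMSO vehicle. HepaRG cells, 48 h chemical exposure, 8-point half-log series, top 100 uM.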

The nature of assay [10]: CEETOX_H295R_TESTO: CeeTox H295R High-throughput Steroidogenesis Assay for Testosterone (TESTO) (AID 2283457). The note with it: actives raise or lower the signal. In short, it runs like this: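 H295R human adrenal cells in DMEM/F12 with ITS+ and Nu-Serum, exposed to chemicals for 48 h. Testosterone in medium measured by MTBE extraction, reverse-phase HPLC-MS/MS; bidirectional fit versus DMSO baseline. MTT viability checked in same wells.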

Take `c1ccc2c(c1)Cc1ccccc1-2`: the molecule was classed as inactive in assay [1], in assay [2], in assay [3], in assay [4], in [5] and in assay [6]. Moreover, the call in assay [7] and in assay [8] was inactive.

Consider `CCCCCCCCC(=O)O`, for which the result in [1], in assay [2], in assay [3], in [9], in assay [4] and in assay [5] was inactive. Further, the result in [6], in [7] and in assay [8] was inactive.

As a reminder, the AC50 is the concentration at which the activity in the assay is half-maximal. Take `C#C[C@]1(O)CC[C@H]2[C@@H]3CCC4=CC(=O)CC[C@@H]4[C@H]3CC[C@@]21C`: the molecule was classed as inactive in assay [1], in [2], in [3], in assay [5] and in [6]. For the same molecule, the AC50 is 9.92 µM (active) in assay [4], 0.24 µM (active) in [7] and 50 µM (active) in assay [8].

Turning to `CC#C[C@]1(O)CC[C@H]2[C@@H]3CCC4=CC(=O)CCC4=C3[C@@H](c3ccc(N(C)C)cc3)C[C@@]21C`, the result in assay [1] and in [6] was inactive. Moreover, the concentration at half-maximal activity (AC50) in assay [2] was 3.33 µM (active); in assay [3], 72.6 µM (active); in [9], 91.2 µM (active); in assay [4], 26.9 µM (active); in assay [5], 12 µM (active); in assay [7] it was 24.7 µM (active). In assay [8], the half-maximal activity concentration (AC50) was 2.42 µM (active).

Take `Nc1cccc2c(N)cccc12`: the result in [1], in assay [2], in assay [10], in assay [4], in [5] and in assay [6] was inactive. Further, the result in [8] was inactive. Also, the concentration at half-maximal activity (AC50) in assay [9] is 22.4 µM (active); in assay [7], 50 µM (active).

Regarding `CC(=O)CC(C)(C)O`, the outcome in assay [1], in assay [2], in assay [3], in [9], in assay [4] and in assay [5] was inactive. Further, the call in assay [6], in assay [7] and in assay [8] was inactive.

Regarding `CCOC(=O)CC(O)(CC(=O)OCC)C(=O)OCC`, the outcome in assay [1], in [2], in [3], in [4], in [5] and in assay [6] was inactive. The call in assay [7] and in [8] was inactive.

Regarding `O=C(OCCOCCOC(=O)c1ccccc1)c1ccccc1`, the molecule was called inactive in assay [1], in assay [2], in [3], in assay [4], in assay [5] and in [6]. Besides, the result in assay [7] and in assay [8] was inactive.

Regarding `CC1=C(/C=C/C(C)=C/C=C/C(C)=C/C(=O)O)C(C)(C)CCC1`, the figures for the half-maximal activity concentration (AC50) in assay [1], in assay [4] and in assay [7] were 5.84 µM (active), 0.81 µM (active) and 29.4 µM (active), respectively. Further, the molecule was called inactive in [2], in assay [3], in assay [5], in [6] and in assay [8].

For `O=C(O)Cc1cc(I)c(Oc2cc(I)c(O)c(I)c2)c(I)c1`, the AC50 in [1] was 33.5 µM (active); in assay [2], 50.7 µM (active); in assay [3] it was 50.2 µM (active); in assay [5] it was 55.4 µM (active); in assay [6], 52.4 µM (active); in [7] it was 19.9 µM (active). For the same molecule, in assay [8], the half-maximal activity concentration (AC50) is 57.7 µM (active). Moreover, the molecule was called inactive in [4].

`O=C(O)c1ccccc1C(c1ccc(O)cc1)c1ccc(O)cc1`: the molecule was classed as inactive in assay [1], in assay [2], in [10], in assay [4], in [5] and in [6]. Besides, the result in [7] and in assay [8] was inactive.

For the molecule `COCC(C)O` (centres undefined), the molecule was called inactive in assay [1], in [2], in assay [9], in assay [4], in [5] and in [6]. Also, the molecule was classed as inactive in assay [7] and in [8].

On to `c1ccc2cc3c(ccc4ccccc43)cc2c1`, for which the AC50 in [1] is 10.5 µM (active); in [2], 17.8 µM (active); in [9], 6.54 µM (active); in assay [4], 13.2 µM (active); in assay [5], 20.1 µM (active); in [7] it was 14.6 µM (active). For the same molecule, the molecule was classed as inactive in assay [3], in assay [6] and in assay [8].

With `NC(=O)N1C(=O)C(C(=O)c2cc(Cl)cs2)c2cc(F)c(Cl)cc21` (centres undefined), the molecule was called inactive in assay [1]. Besides, the concentration at half-maximal activity (AC50) in assay [2] was 12.6 µM (active); in assay [9], 35 µM (active); in [4], 19.4 µM (active); in assay [5], 28.1 µM (active); in assay [6] it was 12.8 µM (active); in [7], 15.6 µM (active). For the same molecule, the AC50 in assay [8] is 27.7 µM (active).

Turning to `CC(C)(C)c1cc(C(C)(C)C)c(O)c(C(C)(C)C)c1`, the result in assay [1], in assay [2], in assay [3], in assay [4], in assay [5] and in assay [7] was inactive. Also, the concentration at half-maximal activity (AC50) in [8] was 50 µM (active).
